Experiment [1] in a line: AP1 Signaling Pathway (AID 357; active means well fitted curve in either direction with a large enough effect, not every such curve was filed as active;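 further: ME-180 reporter cells stimulated with EGF at its EC50 level; on the % scale 0 is the no-effect control and ±100 the full control effect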). The essentials:
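Cells are seeded overnight, exposed to compound titrations and an EC50 level of EGF for 5 hours at 37 °C, then loaded with CCF4 dye for 2.5 hours. Beta-lactamase activity under the AP-1 element is read as a blue/green ratio.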

A short description of experiment [2]: NFAT Signaling Pathway (AID 444; active means well fitted curve in either direction with a large enough effect, not every such curve was filed as active;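 further: carbachol stimulus at about its EC50 of 1 µM final; on the % scale 0 is the no-effect control and ±100 the full control effect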). Conditions: Jurkat NFAT-bla M1, carbachol, beta-lactamase ratio, 5 h; at 17.2 µM (top of the series) unless noted. A digest of the protocol: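 Jurkat cells carrying an NFAT-driven β-lactamase reporter and co-transfected muscarinic M1 receptor were treated with compound plus carbachol (1 uM final, an EC50 level) for 5 h at 37 °C. CCF4 loading followed for 1 h at RT; 460/530 nm ratio gave %activity.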

Experiment [3] is described as follows: Stat Signaling Pathway (AID 446; active means well fitted curve in either direction with a large enough effect, not every such curve was filed as active;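 further: ME-180 cervical cancer cells given 40 pM IL-6 alongside compound; SIE-controlled beta-lactamase reporter measured as 460/530 nm FRET emission ratio; on the % scale 0 is the no-effect control and ±100 the full control effect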). A digest of the protocol:
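Emission at 460 and 530 nm (excitation 405 nm) reports SIE-controlled beta-lactamase in ME-180 cells. Cells received compound with 40 pM IL-6 for 5 hrs at 37 C; data scaled between 300 pM IL-6 and 125 nM JAK-inhibitor controls.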

In experiment [4] the target is Glucocorticoid receptor (Homo sapiens) (UniProt P04150). Briefly: GR-GFP Redistribution (AID 450;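 active means compounds whose dose series gives a full or clear partial fitted curve of increased nuclear translocation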; further: potency means the concentration at half of the fitted maximal effect). The settings on record: U2OS GR-GFP nuclear translocation, laser cytometry, 2 h.
For experiment [5] the target is unchanged. Put plainly: GR-EFC Redistribution (AID 451; calls by dose curve; further: potency means the concentration at half of the fitted maximal effect). Conditions: CHO-K1 GR-EFC translocation, beta-gal luminescence, 2 h. The essentials: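 CHO-K1 cells stably expressing nuclear-localized β-gal enzyme acceptor and GR fused C-terminally to the enzyme donor fragment; ligand-driven nuclear translocation restores β-gal by complementation. Compounds titrated up to 46 uM final, 2 h at 37 °C; luminescence read.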

For experiment [6], the target named is Mitogen-activated protein kinase 10 (Mus musculus) (UniProt Q61831). Put plainly: JNK3 AlphaScreen Assay (AID 530; active means well fitted curve in either direction with a large enough effect, not every such curve was filed as active;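 further: kinase came from lysate of stimulated human HepG2 cells; signal reports phosphorylation of biotinylated GST-cJun 1-79 at Ser73 with 10 µM ATP; on the % scale 0 is the no-effect control and ±100 the full control effect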). The essentials:
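Phosphorylation of biotinylated GST-cJun(1-79) at Ser73 is measured by AlphaScreen proximity luminescence. Enzyme is JNK3 in HepG2 lysates activated with interleukin-1beta and tumor necrosis factor alpha; ATP is 10 uM final.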
On the technique in general: Alpha assays give light when donor and acceptor beads are brought close together.

For experiment [7], the target named is 3',5'-cyclic-AMP phosphodiesterase 4B (Homo sapiens) (UniProt Q07343). Put plainly: qHTS Assay for Inhibitors of PDE-IV (AID 607; active means well fitted activation curve with a large enough effect in the main read-out, with a control signal flat, not every such curve was filed as active; further: % of control where 0% means no effect). A digest of the protocol:
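The readout is membrane depolarisation from a cAMP-sensing CNG channel, detected with a potential dye at ex 535/em 590. Cells were HEK293-derived (endogenous PDE-IV) at 1000 cells/well, titrated up to 22.9 uM final.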

Experiment [8] in a line: qHTS Assay for Lipid Storage Modulators (AID 1519; calls by dose curve). Conditions: Drosophila S3 cells, BODIPY lipid droplet/cell ratio, laser cytometry, cells loaded with oleic acid; for activity change, negative = inhibition: at 25.7 µM (top of the series). The essentials: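 Cells seeded at 5,000 per well were treated with compounds over a concentration series and loaded with oleic acid (400 uM, as added). Lipid droplet fluorescence (488 nm excitation, 500-530 nm channel) was read by laser-scanning cytometry and normalized to 20 uM Triacsin C.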

Experiment [9] deals with Ubiquitin carboxyl-terminal hydrolase 1 (Homo sapiens) (UniProt O94782). Put plainly: Inhibitors of USP1/UAF1: Pilot qHTS (AID 504865).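 Further: rhodamine fluorescence freed from ubiquitin-rhodamine substrate followed over time; top concentration of the series differs between compounds; on the % scale 0 is the no-effect control and ±100 the full control effect; nearly all actives have a fitted effect of over 35% in size.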 The essentials:
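USP1/UAF1 complex at 1 nM preincubated 15 min at room temperature with compound, then Ub-Rho substrate added at 150 nM final. Fluorescence (480/540 nm) read kinetically in 50 mM HEPES pH 7.8, 0.5 mM EDTA, 1 mM TCEP, 0.1 mg/ml BSA, 0.01% Tween-20.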
In general terms: qHTS replaces the single test concentration by a dilution series.

Experiment [10] is described as follows: qHTS profiling for inhibitors of Plasmodium falciparum proliferation (AID 504749).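 Further: 0% = DMSO vehicle and full inhibition = artemisinin control; nearly all actives have a fitted effect of over 60% in size.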 The settings on record: P. falciparum in erythrocytes, SYBR Green DNA, 72 h, at 12.8 µM (top of the series). The essentials: (§1)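 Quantitative HTS: compounds pinned into medium, infected erythrocytes added (0.3% parasitemia, 2.5% hematocrit), 72 h culture at 37 C under 5% CO2. Saponin/Triton lysis with SYBR Green I, overnight RT, then fluorescence read.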

The next experiment relates to C2A. Described as above. Conditions: P. falciparum in erythrocytes, SYBR Green DNA, 72 h; series mostly up to 12.8 µM. The essentials:
as §1

The next experiment deals with CP191. The experiment is described as above. The settings on record: P. falciparum in erythrocytes, SYBR Green DNA, 72 h; series mostly up to 12.8 µM. The essentials: as §1
The test system of another experiment is CP217. The experiment is described as above. Conditions: P. falciparum in erythrocytes, SYBR Green DNA, 72 h; series mostly up to 12.8 µM. A digest of the protocol:
as §1

For another experiment, the system named is CP238. Described as above. Conditions: P. falciparum in erythrocytes, SYBR Green DNA, 72 h; series mostly up to 12.8 µM. A digest of the protocol:
as §1

The next experiment has as its system CP250. The experiment is described as above. Conditions: P. falciparum in erythrocytes, SYBR Green DNA, 72 h; series mostly up to 12.8 µM. A digest of the protocol: as §1
The subject of another experiment is CP256. Described as above. Conditions: P. falciparum in erythrocytes, SYBR Green DNA, 72 h; series mostly up to 12.8 µM. A digest of the protocol:
as §1

In a further experiment the test system is FAB9. The experiment is described as above. The settings on record: P. falciparum in erythrocytes, SYBR Green DNA, 72 h; series mostly up to 12.8 µM. The essentials: as §1
The subject of a further experiment is JCK. The experiment is described as above. The settings on record: P. falciparum in erythrocytes, SYBR Green DNA, 72 h; series mostly up to 12.8 µM. A digest of the protocol: as §1
The next experiment has as its system PC49. The description is as above. Conditions: P. falciparum in erythrocytes, SYBR Green DNA, 72 h; series mostly up to 12.8 µM. A digest of the protocol: as §1
Another experiment has as its system SC27B. The description is as above. Conditions: P. falciparum in erythrocytes, SYBR Green DNA, 72 h; series mostly up to 12.8 µM. A digest of the protocol:
as §1

Where [11] appears, read: measured here: cell count channel max response.
[12] abbreviates: measured here: lipid channel max response.

“And” between values parts separate entries of the source, which are not always exact repeats. Identical values can stand only once. Results filed as inconclusive are left out. The source made the active and inactive calls. Unless noted, the call rests on the fitted dose curve; in most records, active means well fitted inhibition curve with a large enough effect; inconclusive means small, poorly fitted or top-dose-only effect; inactive means flat fitted curve, though single readings scatter.

Sequence of Glucocorticoid receptor (Homo sapiens) (P04150 whole entry, looked up, the tested form may be a part): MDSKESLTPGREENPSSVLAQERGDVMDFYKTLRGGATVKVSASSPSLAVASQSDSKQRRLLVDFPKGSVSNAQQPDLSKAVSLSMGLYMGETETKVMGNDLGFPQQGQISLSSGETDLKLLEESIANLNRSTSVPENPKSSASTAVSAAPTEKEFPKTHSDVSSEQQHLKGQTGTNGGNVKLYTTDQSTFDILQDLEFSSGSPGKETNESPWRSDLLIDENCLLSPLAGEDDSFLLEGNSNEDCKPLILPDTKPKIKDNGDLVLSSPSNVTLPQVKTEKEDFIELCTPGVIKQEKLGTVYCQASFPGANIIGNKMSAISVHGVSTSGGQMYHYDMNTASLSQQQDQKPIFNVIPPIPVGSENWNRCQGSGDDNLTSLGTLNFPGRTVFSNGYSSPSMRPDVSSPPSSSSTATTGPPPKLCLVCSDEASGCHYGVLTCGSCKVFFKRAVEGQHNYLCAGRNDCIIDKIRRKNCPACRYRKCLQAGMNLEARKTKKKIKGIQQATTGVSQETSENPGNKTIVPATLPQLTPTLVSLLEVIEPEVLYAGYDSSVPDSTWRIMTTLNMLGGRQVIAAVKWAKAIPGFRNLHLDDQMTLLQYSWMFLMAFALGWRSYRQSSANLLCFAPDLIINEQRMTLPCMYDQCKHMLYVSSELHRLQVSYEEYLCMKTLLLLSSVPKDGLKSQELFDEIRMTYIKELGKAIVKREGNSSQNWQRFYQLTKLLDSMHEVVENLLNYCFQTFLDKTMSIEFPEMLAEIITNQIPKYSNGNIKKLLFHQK
Sequence of 3',5'-cyclic-AMP phosphodiesterase 4B (Homo sapiens) (Q07343 whole entry, looked up): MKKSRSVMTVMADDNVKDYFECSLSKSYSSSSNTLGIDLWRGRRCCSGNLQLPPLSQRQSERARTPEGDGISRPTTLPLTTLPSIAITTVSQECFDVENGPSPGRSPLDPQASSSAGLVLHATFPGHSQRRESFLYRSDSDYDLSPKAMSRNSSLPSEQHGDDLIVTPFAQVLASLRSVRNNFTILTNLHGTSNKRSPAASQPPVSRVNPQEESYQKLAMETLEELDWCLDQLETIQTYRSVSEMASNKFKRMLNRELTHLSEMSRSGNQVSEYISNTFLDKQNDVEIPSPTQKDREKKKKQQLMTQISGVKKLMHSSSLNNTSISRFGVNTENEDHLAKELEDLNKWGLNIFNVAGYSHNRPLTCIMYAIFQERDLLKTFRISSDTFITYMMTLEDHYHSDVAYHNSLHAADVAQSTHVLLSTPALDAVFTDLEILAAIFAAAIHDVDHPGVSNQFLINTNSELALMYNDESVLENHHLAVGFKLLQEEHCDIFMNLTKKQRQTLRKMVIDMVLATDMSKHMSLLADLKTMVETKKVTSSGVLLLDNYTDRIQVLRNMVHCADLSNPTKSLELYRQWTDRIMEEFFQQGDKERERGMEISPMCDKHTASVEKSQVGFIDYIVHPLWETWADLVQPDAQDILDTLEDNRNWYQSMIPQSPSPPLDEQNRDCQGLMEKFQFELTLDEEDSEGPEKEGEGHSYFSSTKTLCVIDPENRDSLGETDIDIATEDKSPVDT
Sequence of Ubiquitin carboxyl-terminal hydrolase 1 (Homo sapiens) (O94782 whole entry, looked up): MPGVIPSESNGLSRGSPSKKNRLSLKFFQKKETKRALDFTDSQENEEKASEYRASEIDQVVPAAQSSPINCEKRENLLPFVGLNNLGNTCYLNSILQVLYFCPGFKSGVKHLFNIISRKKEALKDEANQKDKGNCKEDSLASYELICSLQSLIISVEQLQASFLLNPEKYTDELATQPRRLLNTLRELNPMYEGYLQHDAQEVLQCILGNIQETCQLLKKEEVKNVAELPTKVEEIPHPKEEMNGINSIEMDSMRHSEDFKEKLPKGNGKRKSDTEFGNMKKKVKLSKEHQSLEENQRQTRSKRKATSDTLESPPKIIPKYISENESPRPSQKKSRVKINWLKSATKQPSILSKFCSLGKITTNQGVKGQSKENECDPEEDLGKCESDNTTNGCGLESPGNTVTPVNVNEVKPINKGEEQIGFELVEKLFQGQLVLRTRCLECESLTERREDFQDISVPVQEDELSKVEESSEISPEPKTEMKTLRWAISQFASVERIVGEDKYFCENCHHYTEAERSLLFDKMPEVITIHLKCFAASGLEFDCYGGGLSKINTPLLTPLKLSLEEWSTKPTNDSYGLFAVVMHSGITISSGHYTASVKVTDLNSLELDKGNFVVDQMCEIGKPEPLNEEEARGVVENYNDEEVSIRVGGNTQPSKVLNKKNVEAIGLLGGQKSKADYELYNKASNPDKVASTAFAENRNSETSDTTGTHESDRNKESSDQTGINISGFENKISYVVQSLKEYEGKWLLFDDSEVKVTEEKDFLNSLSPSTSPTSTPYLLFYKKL

Regarding `O=C1CN(/N=C\c2ccc([N+](=O)[O-])o2)C(=O)N1`, the outcome in experiment [1], in experiment [3] and in [7] was inactive. Besides, the activity change, negative = inhibition in experiment [2] was -2.23% (inactive); in [8], 1.21% (inactive). Also, the Potency in experiment [4] and in [5] was > 20.6 µM (inactive) throughout. In addition, the Potency result in experiment [6] and in experiment [9] was “inactive” in each case. For the same compound, the max response in experiment [8] (setting [11]) came to 3.28%; in experiment [8] (setting [12]), 0.924%.

For the compound `C[C@@]12CCC(=O)C[C@@H]1CC(=O)[C@H]1[C@H]3CCC[C@]3(C)C(=O)C[C@@H]12` (tested in a mixture with another compound), the result in [1], in experiment [3] and in experiment [7] was inactive. Besides, the activity change, negative = inhibition in [2] was -7.43% (inactive); in [8] it was 0.558% (inactive). For the same compound, the Potency in experiment [4] and in experiment [5] was > 20.6 µM (inactive) in each case. In addition, the Potency result in [6] and in experiment [9] was “inactive” in each case. Moreover, the max response in experiment [8] (setting [11]) is 2.78%; in [8] (setting [12]) it was 4.64%.

As to `C[N+]1(C)CCC[C@H]1C(=O)[O-]`, the compound was called inactive in [1], in experiment [3] and in experiment [7]. Also, the activity change, negative = inhibition is -2.21% (inactive) in experiment [2] and -1.16% (inactive) in experiment [8]. The Potency in experiment [4] and in experiment [5] was > 20.6 µM (inactive) each time. Moreover, the Potency result in experiment [6] was “inactive”. Also, the figures for the max response in [8] (setting [11]) and in experiment [8] (setting [12]) were 6.12% and 4.64%, respectively.

As for `CCCCC[C@H](O)/C=C\[C@H]1[C@H](C/C=C\CCCC(=O)O)[C@@H](O)C[C@H]1O` (tested in a mixture with another compound), the result in experiment [1], in [3] and in experiment [7] was inactive. The values for the activity change, negative = inhibition in experiment [2] and in experiment [8] were 11.1% (inactive) and -0.941% (inactive), respectively. Besides, the Potency in experiment [4] and in [5] was > 20.6 µM (inactive) each time. The Potency result (in experiment [6]; in [9]; in the experiment with C2A; in the experiment on CP191; in the experiment on CP217; with CP238) was “inactive” throughout. For the same compound, the Potency result in the experiment on CP250, in the experiment with CP256, in the experiment on FAB9, in the experiment on JCK, in the experiment with PC49 and in the experiment with SC27B was “inactive” each time. In addition, the max response stood at 14.3% in experiment [8] (setting [11]) and 13.4% in experiment [8] (setting [12]). The figures for the activity, negative = inhibition in [10] (parasite line A) and in experiment [10] (parasite line B) were -9.08% (inactive) and -0.0944% (inactive), respectively.

For `C[C@@H]1[C@H](C)CC[C@@]2(C(=O)O[C@H]3O[C@@H](CO[C@H]4O[C@@H](CO)[C@@H](O[C@H]5O[C@@H](C)[C@@H](O)[C@@H](O)[C@@H]5O)[C@@H](O)[C@@H]4O)[C@@H](O)[C@@H](O)[C@@H]3O)CC[C@]3(C)C(=CC[C@H]4[C@@]5(C)C[C@@H](O)[C@@H](O)[C@](C)(CO)[C@@H]5CC[C@@]43C)[C@@H]12`, the call in experiment [1], in experiment [3] and in experiment [7] was inactive. For the same compound, the activity change, negative = inhibition was -1.63% (inactive) in experiment [2] and -3.24% (inactive) in [8]. In addition, the Potency in experiment [4] and in experiment [5] was > 20.6 µM (inactive) in each case. The Potency entry in experiment [6] and in experiment [9] was “inactive” in each case. The values for the max response in [8] (setting [11]) and in [8] (setting [12]) were -4% and -10.2%, respectively.

Take `C1CCN2C[C@@H]3C[C@@H](CN4CCCC[C@H]34)[C@H]2C1`: the outcome in [1], in experiment [3] and in experiment [7] was inactive. Further, the activity change, negative = inhibition in [2] was -16.7% (inactive); in experiment [8] it was -1.82% (inactive). For the same compound, the Potency in experiment [4] was > 20.6 µM (inactive) and > 46 µM (inactive); in [5], > 20.6 µM (inactive) and > 46 µM (inactive). Also, the Potency result (in [6]; in [9]; in the experiment on C2A; in the experiment on CP191; in the experiment with CP217; in the experiment with CP238) was “inactive” in each case. Besides, the Potency result in the experiment on CP250, in the experiment with CP256, in the experiment with FAB9, in the experiment on JCK, in the experiment on PC49 and with SC27B was “inactive” each time. The max response in experiment [8] (setting [11]) was -3.93%; in experiment [8] (setting [12]) it was -5.58%. In addition, the activity, negative = inhibition in experiment [10] (parasite line A) was 5.24% (inactive); in experiment [10] (parasite line B), 14.7% (inactive).

The values above are taken from PubChem BioAssay (NCATS).
